Laboratory results from ChEMBL document CHEMBL3988442, “University of Dundee, Small-Polar-MMV Screening Library” (2021).
For part of these data: Potency and affinity values are given separately.

Key:
Set-up in all cases: scale not given: direction of the effect not stated beside the values
[1] = target: Protein translocase subunit SecA (Escherichia coli (strain K12)) (UniProt P10408); assay: Assay to Identify E. coli SecA ATPase Inhibitors; assay type: functional; details: 30 µM
[2] = target: T1, Ubiquitin-activating enzyme e1, putative (Leishmania donovani (strain BPK282A1)) (UniProt E9BSI1); assay: Leishmania donovani Ubiquitin Activating Enzyme (LdE1); assay type: functional; details: 30 µM
T1 sequence (whole entry): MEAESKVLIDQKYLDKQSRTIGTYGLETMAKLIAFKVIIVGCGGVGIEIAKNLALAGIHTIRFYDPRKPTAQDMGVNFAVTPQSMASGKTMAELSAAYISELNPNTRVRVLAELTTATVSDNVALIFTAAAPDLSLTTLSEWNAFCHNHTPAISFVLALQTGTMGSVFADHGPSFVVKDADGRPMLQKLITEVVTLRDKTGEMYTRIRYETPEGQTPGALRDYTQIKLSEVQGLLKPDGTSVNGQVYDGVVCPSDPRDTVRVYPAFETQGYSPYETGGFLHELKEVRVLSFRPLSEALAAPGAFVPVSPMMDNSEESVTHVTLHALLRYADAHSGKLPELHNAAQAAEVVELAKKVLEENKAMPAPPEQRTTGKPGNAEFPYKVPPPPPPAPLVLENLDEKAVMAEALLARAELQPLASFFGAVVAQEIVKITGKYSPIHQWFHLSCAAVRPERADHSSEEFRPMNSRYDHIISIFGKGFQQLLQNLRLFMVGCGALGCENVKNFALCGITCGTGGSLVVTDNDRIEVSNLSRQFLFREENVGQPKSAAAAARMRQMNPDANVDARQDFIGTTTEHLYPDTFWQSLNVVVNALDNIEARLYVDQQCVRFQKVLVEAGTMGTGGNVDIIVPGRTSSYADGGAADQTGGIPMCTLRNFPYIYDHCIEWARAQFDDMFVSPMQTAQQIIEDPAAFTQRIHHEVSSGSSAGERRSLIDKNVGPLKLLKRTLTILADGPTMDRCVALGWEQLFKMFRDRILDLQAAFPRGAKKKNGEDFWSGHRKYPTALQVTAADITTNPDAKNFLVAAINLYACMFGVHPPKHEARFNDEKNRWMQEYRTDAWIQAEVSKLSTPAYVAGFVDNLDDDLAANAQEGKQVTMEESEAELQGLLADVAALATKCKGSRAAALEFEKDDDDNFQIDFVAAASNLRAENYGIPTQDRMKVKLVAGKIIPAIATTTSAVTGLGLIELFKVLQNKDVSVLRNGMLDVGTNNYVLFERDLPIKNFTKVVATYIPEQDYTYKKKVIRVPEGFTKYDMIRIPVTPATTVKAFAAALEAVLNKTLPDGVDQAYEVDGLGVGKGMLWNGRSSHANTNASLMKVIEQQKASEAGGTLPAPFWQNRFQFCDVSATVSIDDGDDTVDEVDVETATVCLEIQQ

[3] = target: Sialic acid-binding Ig-like lectin 9 (Homo sapiens) (UniProt Q9Y336); assay: Hs-Siglec9 ALPHAscreen SOP 20170721; details: 10 µM
Sialic acid-binding Ig-like lectin 9 (Homo sapiens), sequence (Q9Y336 whole entry): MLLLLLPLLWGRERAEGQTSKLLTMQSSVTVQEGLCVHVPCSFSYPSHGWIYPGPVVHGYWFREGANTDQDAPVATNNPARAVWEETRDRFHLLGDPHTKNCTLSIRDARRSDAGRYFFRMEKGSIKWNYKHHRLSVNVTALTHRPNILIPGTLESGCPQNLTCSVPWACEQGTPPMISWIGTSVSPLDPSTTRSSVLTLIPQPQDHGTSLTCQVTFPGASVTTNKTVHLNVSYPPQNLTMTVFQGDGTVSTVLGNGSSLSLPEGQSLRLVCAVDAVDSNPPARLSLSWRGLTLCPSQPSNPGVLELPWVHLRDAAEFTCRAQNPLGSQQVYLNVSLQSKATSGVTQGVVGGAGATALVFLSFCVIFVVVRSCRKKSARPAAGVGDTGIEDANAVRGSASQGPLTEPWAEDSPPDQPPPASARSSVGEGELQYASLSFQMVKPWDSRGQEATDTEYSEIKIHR

[4] = system: Trypanosoma cruzi; assay: Trypanosoma cruzi phosphomannomutase and mannose-1-phosphate guanylyltransferase assay; assay type: functional; details: 10 µM
[5] = target: T2, Arginase-2, mitochondrial (Homo sapiens) (UniProt P78540); assay: in vitro enzyme assay to detect the production of urea directly proportional to the activity of Arginase II; assay type: functional; details: 33.3 µM; further: in the data most compounds retested in dose-response had high values
T2 sequence (whole entry): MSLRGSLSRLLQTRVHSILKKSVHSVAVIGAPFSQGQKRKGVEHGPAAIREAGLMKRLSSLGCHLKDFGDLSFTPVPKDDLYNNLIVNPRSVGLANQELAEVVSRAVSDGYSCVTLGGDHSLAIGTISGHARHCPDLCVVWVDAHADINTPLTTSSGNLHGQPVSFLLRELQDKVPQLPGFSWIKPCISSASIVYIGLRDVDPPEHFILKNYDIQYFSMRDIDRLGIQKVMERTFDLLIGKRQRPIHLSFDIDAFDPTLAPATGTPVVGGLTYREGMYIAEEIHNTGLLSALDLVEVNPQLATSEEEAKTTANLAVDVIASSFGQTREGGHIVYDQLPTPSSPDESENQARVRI

[6] = target: T3, Proteasome subunit beta (Trypanosoma cruzi) (UniProt O96673); assay: Trypanosoma cruzi proteasome chymotrypsin-like activity (TcProtChymo) assay.; further: in the data most compounds retested in dose-response had high values; assay type: functional; details: 9.37 µM
T3 sequence (whole entry): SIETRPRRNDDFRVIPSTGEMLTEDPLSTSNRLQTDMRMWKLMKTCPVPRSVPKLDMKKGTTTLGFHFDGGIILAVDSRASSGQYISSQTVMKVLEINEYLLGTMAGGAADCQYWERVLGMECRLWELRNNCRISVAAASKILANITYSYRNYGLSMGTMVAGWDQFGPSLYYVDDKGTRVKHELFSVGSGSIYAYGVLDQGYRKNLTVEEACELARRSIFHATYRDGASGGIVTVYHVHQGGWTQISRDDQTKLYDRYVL

[7] = species: Homo sapiens; assay: To identify inhibition of the IFN signalling (Jak-Stat) pathway via expression of an eGFP reporter gene under the control of an IFN-stimulated response element (ISRE) containing MxA promoter.; assay type: functional; details: 30 µM
[8] = target: T4, Tyrosyl-tRNA synthetase, putative (Trypanosoma cruzi (strain CL Brener)) (UniProt Q4DSP6); assay: Trypanosoma cruzi tyrosyl tRNA synthetase (TcYRS) _High Tyrosine SOP; assay type: functional; details: 30 µM; further: in the data most compounds retested in dose-response had high values
T4 sequence (whole entry): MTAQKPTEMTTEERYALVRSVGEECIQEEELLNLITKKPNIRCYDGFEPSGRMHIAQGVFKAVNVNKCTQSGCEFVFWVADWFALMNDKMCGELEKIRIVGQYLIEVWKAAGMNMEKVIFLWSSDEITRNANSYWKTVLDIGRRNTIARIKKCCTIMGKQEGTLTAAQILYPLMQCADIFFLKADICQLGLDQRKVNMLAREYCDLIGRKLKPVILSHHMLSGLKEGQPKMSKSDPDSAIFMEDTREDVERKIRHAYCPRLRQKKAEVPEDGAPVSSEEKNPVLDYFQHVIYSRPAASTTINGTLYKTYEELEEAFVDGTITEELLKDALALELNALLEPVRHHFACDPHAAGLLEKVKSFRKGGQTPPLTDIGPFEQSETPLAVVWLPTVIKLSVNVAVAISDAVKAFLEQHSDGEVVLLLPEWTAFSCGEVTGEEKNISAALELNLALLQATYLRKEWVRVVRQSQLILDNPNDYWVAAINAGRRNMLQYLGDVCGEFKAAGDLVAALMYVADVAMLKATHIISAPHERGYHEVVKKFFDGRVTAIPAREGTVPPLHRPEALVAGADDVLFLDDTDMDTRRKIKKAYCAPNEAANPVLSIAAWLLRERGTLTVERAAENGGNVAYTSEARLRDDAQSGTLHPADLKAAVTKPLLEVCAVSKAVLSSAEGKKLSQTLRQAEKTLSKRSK

[9] = target: T4, Tyrosyl-tRNA synthetase, putative (Trypanosoma cruzi (strain CL Brener)); assay: Trypanosoma cruzi tyrosyl tRNA synthetase (TcYRS) SOP; assay type: functional; details: 30 µM
[10] = target: Chromo domain-containing protein 1 (Saccharomyces cerevisiae (strain ATCC 204508 / S288c) (Baker's yeast)) (UniProt P32657); assay: ScCHD-1 Enzyme Inhibition Assay; assay type: functional; details: 30 µM; further: in the data most compounds retested in dose-response had high values
Chromo domain-containing protein 1 (Saccharomyces cerevisiae (strain ATCC 204508 / S288c) (Baker's yeast)), sequence (P32657 whole entry, the tested form may be a part): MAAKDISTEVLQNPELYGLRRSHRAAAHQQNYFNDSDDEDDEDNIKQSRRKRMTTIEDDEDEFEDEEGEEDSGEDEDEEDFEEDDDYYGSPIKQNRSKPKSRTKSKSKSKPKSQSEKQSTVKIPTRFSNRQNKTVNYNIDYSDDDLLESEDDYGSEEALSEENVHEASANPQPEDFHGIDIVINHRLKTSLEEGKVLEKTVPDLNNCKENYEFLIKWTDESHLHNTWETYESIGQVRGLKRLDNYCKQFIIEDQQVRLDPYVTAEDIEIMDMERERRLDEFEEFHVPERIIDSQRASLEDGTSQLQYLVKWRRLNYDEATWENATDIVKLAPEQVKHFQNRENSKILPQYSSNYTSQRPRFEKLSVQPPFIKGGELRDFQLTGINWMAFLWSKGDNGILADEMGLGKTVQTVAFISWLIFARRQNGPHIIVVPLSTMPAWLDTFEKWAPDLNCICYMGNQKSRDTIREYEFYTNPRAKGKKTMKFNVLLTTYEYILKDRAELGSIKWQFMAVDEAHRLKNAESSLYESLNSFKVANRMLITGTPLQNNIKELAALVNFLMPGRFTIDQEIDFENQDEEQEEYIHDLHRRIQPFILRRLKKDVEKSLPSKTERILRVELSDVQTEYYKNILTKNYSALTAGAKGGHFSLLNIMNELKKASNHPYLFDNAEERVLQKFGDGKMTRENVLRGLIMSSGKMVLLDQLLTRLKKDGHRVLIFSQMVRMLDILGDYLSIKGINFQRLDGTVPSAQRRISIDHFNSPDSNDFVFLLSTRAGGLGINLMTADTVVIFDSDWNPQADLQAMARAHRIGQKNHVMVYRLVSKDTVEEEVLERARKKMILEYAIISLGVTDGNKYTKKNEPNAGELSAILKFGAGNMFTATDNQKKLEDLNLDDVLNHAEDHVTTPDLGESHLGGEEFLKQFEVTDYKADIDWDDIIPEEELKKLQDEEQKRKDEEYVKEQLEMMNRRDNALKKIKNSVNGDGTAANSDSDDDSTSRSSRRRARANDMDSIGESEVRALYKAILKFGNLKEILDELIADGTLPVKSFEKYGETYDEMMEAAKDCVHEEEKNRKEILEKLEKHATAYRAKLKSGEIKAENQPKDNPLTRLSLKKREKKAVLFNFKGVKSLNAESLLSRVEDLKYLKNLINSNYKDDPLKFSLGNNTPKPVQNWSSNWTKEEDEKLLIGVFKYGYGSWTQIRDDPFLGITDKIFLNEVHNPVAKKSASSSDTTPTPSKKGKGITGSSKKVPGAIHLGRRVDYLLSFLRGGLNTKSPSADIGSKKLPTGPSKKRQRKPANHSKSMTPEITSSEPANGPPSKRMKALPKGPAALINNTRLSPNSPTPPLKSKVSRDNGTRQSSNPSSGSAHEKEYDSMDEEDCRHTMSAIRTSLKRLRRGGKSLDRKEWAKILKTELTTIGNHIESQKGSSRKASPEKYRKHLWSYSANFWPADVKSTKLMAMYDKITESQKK

Protein translocase subunit SecA (Escherichia coli (strain K12)), sequence (P10408 whole entry): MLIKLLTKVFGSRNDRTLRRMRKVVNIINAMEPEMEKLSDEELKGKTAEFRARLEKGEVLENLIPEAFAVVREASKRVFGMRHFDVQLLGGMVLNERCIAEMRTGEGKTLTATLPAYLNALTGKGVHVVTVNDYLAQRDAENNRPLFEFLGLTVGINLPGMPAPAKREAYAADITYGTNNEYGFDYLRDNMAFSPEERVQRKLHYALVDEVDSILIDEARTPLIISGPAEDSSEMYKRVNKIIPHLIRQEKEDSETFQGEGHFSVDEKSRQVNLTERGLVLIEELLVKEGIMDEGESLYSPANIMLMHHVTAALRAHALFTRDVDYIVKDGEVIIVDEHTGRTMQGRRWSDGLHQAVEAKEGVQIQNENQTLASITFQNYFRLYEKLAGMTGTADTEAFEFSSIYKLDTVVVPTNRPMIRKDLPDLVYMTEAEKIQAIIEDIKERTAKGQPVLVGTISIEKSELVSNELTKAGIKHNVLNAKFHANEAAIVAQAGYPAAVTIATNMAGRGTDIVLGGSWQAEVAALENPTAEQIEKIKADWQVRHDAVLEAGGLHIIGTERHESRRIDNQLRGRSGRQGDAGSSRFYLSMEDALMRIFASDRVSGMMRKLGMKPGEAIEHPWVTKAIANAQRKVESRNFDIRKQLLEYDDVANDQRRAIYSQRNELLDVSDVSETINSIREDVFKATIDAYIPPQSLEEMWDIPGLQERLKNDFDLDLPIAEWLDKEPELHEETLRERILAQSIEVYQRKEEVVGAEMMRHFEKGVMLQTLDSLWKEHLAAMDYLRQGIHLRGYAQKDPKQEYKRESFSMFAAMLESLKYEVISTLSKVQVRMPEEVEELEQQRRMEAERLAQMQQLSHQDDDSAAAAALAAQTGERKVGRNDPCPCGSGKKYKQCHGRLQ

SMILES	Percent Effect [1] [%]	Percent Effect [2] [%]	Percent Effect [3] [%]	Percent Effect [4] [%]	Percent Effect [5] [%]	Percent Effect [6] [%]	Percent Effect [7] [%]	Percent Effect [8] [%]	Percent Effect [9] [%]	Percent Effect [10] [%]
CCn1ncc(NC(=O)c2cc(C3CC3)nc3c2c(C)nn3C)c1C	-5.7	20	-4.48	3.75	-2.21	22	14.6	2.12	15	-28.1
O=C1CC2(CCN(CC3CC3)C2)CN1c1ccc2c(c1)OCO2 (stereo not given)	-2.02	16.9	-7.72	1.07	25.9	21.6	-0.411	12.1	-48.7	-4.12
NC(=O)C1CCN(C(=O)c2cccc(OCc3cscn3)c2)CC1	-1.56	10.3	-4.08	-3.1	5.33	5.89	26.4	2.39	10.8	-2.13
Cc1nc(COC[C@@H]2CCC[C@@]23CNCCO3)cs1	-4.17	6.49	-6	-4.19	4.05	13	8.21	6.84	2.56	-5.3
Cc1cc(C2CCCN2CCCS(=O)(=O)c2ccccc2)no1 (stereo not given)	-1.74	5.13	19.5	-1.41	-1.23	-8.11	8.46	3.35	8.43	-1.93
O=C(c1ccco1)N1C[C@H]2CCCN(CC3CCOCC3)[C@H]2C1	-3.2	6.49	-2.43	-4.77	-1.62	11.9	1.5	4.74	15.4	-2.11
c1cnnc(N2CCCC(NCc3nnc(-c4ccco4)o3)C2)c1 (stereo not given)	-0.0972	25.6	-15.5	1.03	-0.82	25.2	-0.0242	9.09	22.9	-1.66
CCOc1ccc(Cl)c(C(=O)N(C)C)n1	-2.43	15.4	-11.2	-3.66	2.05	14.2	30.8	4.31	13.2	-2.78
Cc1ccsc1C(=O)N1Cc2ccccc2C2(CCN(C)CC2)C1	-4.41	-1.3	-5.71	-5.55	-2.02	5.56	-24.7	1.58	2.56	-2.8
CC1CCN(C(=O)c2cccc3ncccc23)CC1	-2.07	-5.33	1.04	-1.21	-1.33	3.48	19	4.74	7.69	1.83
Cc1nc[nH]c1CN1CCN(C(=O)c2cccs2)[C@H]2CS(=O)(=O)C[C@H]21	-6.02	2.7	2.06	-2.81	3.85	4.62	5.03	4.79	14.6	-2.09
Cc1ccc(N2CCCN(C(=O)c3c(C)oc(C)c3C)CC2)nn1	-6.08	18.7	5.84	2.61	-0.887	9.92	4.96	4.74	15.4	-6.9
